Experimental data published in PubChem BioAssay (NCI).
This is part of a sample that, as a whole, favours compounds with a hit. Of some 83,000 tested, about 20% had one in any assay.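 The endpoint reported here, percent growth, reads 100 for growth as untreated, 0 for no net growth and -100 for all cells dead.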 Active and inactive are the calls of the source. The calls were made as follows: active = growth percent below 10; inactive = the rest.

Key:
Assay in all cases: NCI-60 one-dose screen, 48 h (100 = growth as untreated, 0 = no growth, -100 = all killed)
Details in all cases: 10 µM
[1] = test system: SR leukemia
[2] = test system: RPMI-8226 leukemia
[3] = test system: OVCAR-8 ovarian
[4] = test system: OVCAR-5 ovarian
[5] = test system: OVCAR-4 ovarian
[6] = test system: SK-OV-3 ovarian
[7] = test system: IGROV1 ovarian
[8] = test system: OVCAR-3 ovarian
[9] = test system: HS 578T breast
[10] = test system: NCI/ADR-RES ovarian
[11] = test system: T-47D breast
[12] = test system: BT-549 breast
[13] = test system: MDA-MB-435 melanoma
[14] = test system: SW-620 colon
[15] = test system: MCF7 breast
[16] = test system: HCT-116 colon
[17] = test system: HCC-2998 colon
[18] = test system: KM12 colon
[19] = test system: MDA-MB-468 breast

Measured: growth

COc1cc2c3c(n(CCCNCCO)c(=O)c2cc1OC)-c1nc2c(cc1C3=O)OCO2
active: [1] 1.88% | [2] 3.98% | [3] -69.3% | [4] -3.64% | [6] -14.2% | [8] -68.5% | [11] 1.91% | [15] -11.4% | [16] -49.8% | [19] -58.8%
inactive: [5] 26.1% | [7] 12.4% | [9] 65.6% | [10] 84.1% | [12] 25.3% | [13] 45.2% | [14] 20.2% | [17] 11.6% | [18] 40.4%

O=C(Cn1nc(-c2ccccc2)ccc1=O)NNC(=S)NC1CCCCC1
inactive: [1] 89.4% | [2] 97% | [3] 112% | [4] 105% | [5] 114% | [6] 112% | [7] 104% | [8] 122% | [9] 101% | [10] 105% | [11] 82% | [12] 111% | [14] 113% | [15] 99.4% | [16] 112% | [17] 114% | [18] 109%

COc1ccc(CN2[C@H](C(=O)NCc3ccc(C(=O)NO)cc3)Cc3c([nH]c4ccccc34)[C@H]2C2CC2)cc1
active: [19] 3.8%
inactive: [1] 25.5% | [2] 47.3% | [3] 39.3% | [4] 34.4% | [5] 51.8% | [6] 62% | [7] 50.5% | [8] 48.7% | [9] 32.6% | [10] 84% | [11] 40.4% | [12] 58.6% | [13] 18.1% | [14] 30.9% | [15] 36.8% | [16] 23% | [17] 33% | [18] 44.7%

CN1CCN(Cc2ccc(NC(=O)c3cncc(C#Cc4cnc5ccc(N[C@H]6CCOC6)nn45)c3)cc2C(F)(F)F)CC1
inactive: [10] 13.7%
active: [1] -21.7% | [2] -35.1% | [3] -94.4% | [4] -72% | [5] -65.3% | [6] -63.8% | [7] -74.6% | [8] -93.7% | [9] -42.7% | [11] -64.7% | [12] -67.7% | [13] -79.6% | [14] -69.8% | [15] -84.4% | [16] -62.6% | [17] -96.4% | [18] -89.7% | [19] -94%

COc1ccc2[nH]cc(/C=N/Nc3ccc(Br)cn3)c2c1
inactive: [3] 34% | [4] 55.3% | [5] 53.2% | [6] 65.7% | [7] 10.3% | [8] 31.1% | [9] 25.8% | [11] 22.3% | [13] 13.8% | [14] 19.2% | [17] 10.2%
active: [1] 3.07% | [2] -11.4% | [10] 7.9% | [12] -2.65% | [15] 3.69% | [16] 8.63% | [18] -0.565% | [19] -40.9%

NS(=O)(=O)c1ccc(NC(=O)CSc2ccc(-c3ccc(Cl)cc3)nn2)c(Br)c1
inactive: [1] 66.4% | [2] 72.5% | [4] 73.3% | [5] 29.8% | [6] 60.2% | [7] 63.4% | [10] 70% | [11] 41.6% | [12] 26.8% | [14] 82.8% | [15] 26.8% | [16] 26.6% | [17] 58.2% | [18] 64.6%
active: [3] 3.04% | [8] 7.69% | [9] 4.72% | [19] -3.52%

C=C1CCC2C3(C)COC(c4cccc(F)c4)OC3CCC2(C)C1CC(O)C1=CCOC1=O (stereo unspecified)
inactive: [1] 40.4% | [2] 20.6% | [3] 15.1% | [4] 76.1% | [5] 67.1% | [6] 108% | [7] 61.1% | [8] 62.1% | [9] 74.6% | [11] 37.9% | [13] 57.7% | [15] 14.2% | [17] 63.1% | [18] 59.6% | [19] 52.1%
active: [10] 4.5% | [12] -4.37% | [14] 6.42% | [16] -7.46%

CC(=O)c1cc(C(=O)N2c3ccccc3Sc3ccccc32)n2ccc(C)cc12
inactive: [2] 19.8% | [3] 45.9% | [4] 66.8% | [5] 51.7% | [6] 99.8% | [7] 37.1% | [8] 58% | [9] 53.7% | [10] 18.4% | [11] 20.8% | [12] 16% | [13] 28% | [14] 25.6% | [15] 26.5% | [17] 32.7% | [18] 28.3%
active: [1] 6.72% | [16] 7.08% | [19] 3.44%

O=C(NO)c1ccc(CNc2nc(-c3ccccc3)c3ccccc3n2)cc1
active: [3] 6.42% | [4] -22.4% | [6] -39.1% | [7] -46.3% | [8] -11.3% | [9] 2.21% | [10] -44.5% | [11] -13.1% | [13] 4.16% | [14] -58.2% | [15] 7.92% | [16] 4% | [17] -63.9% | [19] -0.98%
inactive: [1] 15.7% | [2] 11.3% | [5] 32.9% | [12] 18.1% | [18] 11.6%

O=C(CNc1nc(-c2ccccc2)cs1)Nc1ccc(Br)cc1
active: [1] -18.8% | [2] -5.37% | [3] -5.23% | [4] -96.3% | [5] -49.9% | [6] 8.41% | [7] -75.4% | [8] -77.7% | [10] -16.7% | [11] -51.4% | [12] -61.2% | [13] -1.09% | [14] -64.6% | [15] -82.2% | [16] -44.9% | [17] -98.1% | [18] -68.3% | [19] -84.1%
inactive: [9] 16.6%

Cc1cc(C)nc(NS(=O)(=O)c2ccc(N/C(N)=N/c3nccc(-c4ccccc4)n3)cc2)n1
inactive: [1] 53.8% | [2] 60.8% | [3] 77.7% | [4] 76.1% | [5] 67.3% | [6] 52.9% | [7] 38.9% | [8] 86.8% | [9] 48.1% | [10] 84.5% | [11] 25.1% | [12] 83.7% | [13] 86% | [14] 93.8% | [15] 37% | [16] 76.6% | [17] 85.3% | [18] 78.8% | [19] 64.2%

CC(=O)Nc1ccc(-c2cn(-c3cccc(C(=O)Nc4cc(CN5CCOCC5)cc(C(F)(F)F)c4)c3)nn2)cn1
inactive: [10] 67.9%
active: [1] 0.486% | [2] 2.68% | [3] -37% | [4] -95% | [5] -82.6% | [6] -67.6% | [7] -84.6% | [8] -54.5% | [9] -46.2% | [11] -71.5% | [12] -82.1% | [13] -89.1% | [14] -72.6% | [15] -84% | [16] -56.1% | [17] -95.6% | [18] -42.7% | [19] -92.1%

Cc1ccc(CNC(=O)Cc2ccc3c(c2)CN(C2CCC(=O)NC2=O)C3=O)cc1 (stereo unspecified)
active: [3] 1.57% | [5] 0.757% | [7] 2.34% | [8] 6.03% | [9] -15.4% | [10] -8.37% | [11] -4% | [12] -46.4% | [14] 4.15% | [17] -23.5% | [18] 1.17% | [19] -50.8%
inactive: [1] 38.7% | [2] 30.3% | [4] 29.5% | [6] 18.4% | [13] 13.7% | [15] 15.1% | [16] 65.2%

CCOC(=O)C1=C(N)N(c2ccccc2)C2=C(C(=O)CC(C)(C)C2)C1c1ccc(Cl)cc1 (stereo unspecified)
active: [2] 7.68%
inactive: [1] 13.1% | [3] 61.1% | [4] 57.6% | [5] 29.3% | [6] 43.7% | [7] 59.5% | [8] 51.6% | [9] 71.9% | [10] 25.6% | [11] 29.5% | [12] 43.2% | [13] 22% | [14] 27.9% | [15] 17.4% | [16] 18.7% | [17] 42.9% | [18] 17.9% | [19] 33.2%

Clc1cccc(N/N=C/c2c[nH]c3ccccc23)n1
inactive: [1] 13.7% | [3] 41% | [4] 52.2% | [5] 41.3% | [6] 63.7% | [9] 28.5% | [11] 27.4% | [13] 19.8% | [14] 52.1% | [15] 11.2% | [16] 23.4% | [17] 30.2%
active: [2] 4.05% | [7] -4.86% | [8] -12.6% | [10] -4.45% | [12] 3.11% | [18] 9.99% | [19] -10.1%

Oc1ccc(/C=C2\CCCc3cc4ccc(O)cc4[o+]c32)c(O)c1
active: [3] -56.9% | [8] -45.1% | [10] -24.7% | [13] -40.7% | [18] 6.02% | [19] -13.8%
inactive: [1] 15.3% | [2] 50.6% | [4] 122% | [5] 42.9% | [6] 86.3% | [7] 21.4% | [9] 52.3% | [11] 18.3% | [12] 23.3% | [14] 20.5% | [15] 10.8% | [16] 15.7% | [17] 31%
